Rows were chosen to be rich in hits. Some 32% of all compounds tested hit in one or more screens of this group.
CYP2C19 inh – human CYP2C19 inhibition | AID 778 | actives 21% (n = 96,000) | CYP2C19 Supersomes, luciferin-H EGE luminescence, 30 min | P33261 | inhibition, % at 5 µM;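 active means CYP2C19 inhibition above a set limit at 5 µM in the primary screen, cut at about 50% in these data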
PostGolgi yeast – growth inhibition of a yeast mutant, post-Golgi transport screen | inhibition, % at 10 µM | post-Golgi transport phenotypic cell assay | actives 0.9% (n = 98,000);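 further: yeast cells grown in 1536-well plates; yeast grown about 18 h at 30C before absorbance read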
CYP2C9 act – increases human cytochrome P450 2C9 activity. P11712. recombinant CYP2C9, luciferin-H conversion, luminescence; hits give high values; factor 1 = untreated enzyme, 0 = blocked. activation factor at 5 µM. actives 1.4% (n = 96,000). AID 1024;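 active means activation factor of 2 or more for CYP2C9 at a 5 µM dose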
Target sequence (P11712 whole entry, looked up): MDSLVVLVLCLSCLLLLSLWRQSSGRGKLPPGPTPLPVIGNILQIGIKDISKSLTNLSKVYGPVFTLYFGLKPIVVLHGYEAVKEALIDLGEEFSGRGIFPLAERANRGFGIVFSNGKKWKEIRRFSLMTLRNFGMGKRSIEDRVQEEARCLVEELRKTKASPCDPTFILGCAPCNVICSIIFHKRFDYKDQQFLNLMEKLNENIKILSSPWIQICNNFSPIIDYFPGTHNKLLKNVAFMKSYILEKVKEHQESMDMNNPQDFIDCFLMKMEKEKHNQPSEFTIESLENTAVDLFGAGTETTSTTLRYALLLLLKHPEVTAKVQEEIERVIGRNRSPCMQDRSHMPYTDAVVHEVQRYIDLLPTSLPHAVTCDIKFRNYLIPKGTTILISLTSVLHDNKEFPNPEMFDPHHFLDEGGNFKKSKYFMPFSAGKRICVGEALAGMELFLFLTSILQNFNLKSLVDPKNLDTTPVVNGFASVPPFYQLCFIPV
CYP2C9 inh – human CYP2C9 inhibition | CYP2C9 Supersomes, luciferin-H conversion, luminescence | inhibition, % at 5 µM | actives 20% (n = 96,000);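 active means blocking of liver enzyme CYP2C9 beyond about 50% at 5 µM, limit read from the data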
PostGolgi ctrl – inhibits growth of the yeast control strain | efflux-deficient yeast background strain, growth absorbance A615, 16 h | inhibition, % at 10 µM | actives 5% (n = 98,000) | AID 738
CYP2C19 activ – activators of human cytochrome P450 2C19 | activation factor at 5 µM | AID 1025 | 96,000 tested, under 10 active | P33261 | recombinant CYP2C19, luciferin-H EGE luminescence; hits give high values; 0 = fully inhibited enzyme, 1 = untreated enzyme;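 active means activation factor of at least 2 at 5 µM in the primary screen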
Large screens that a line does not name were inactive. Unless noted, no stated cut-off is given here; in the data, active means inhibition above about 30%; inactive means the rest.

CCOc1ccc(CN(C)CC(=O)c2c(N)n(Cc3ccccc3)c(=O)n(CC)c2=O)cc1OC	none
O=C(NNC(=O)c1ccc(O)cc1O)c1ccc(Cl)cc1	CYP2C9 act 2
Cc1cc(O)c(C2(C(F)(F)F)NCCNC2=O)cc1C (centres undefined)	none
CCOc1ccccc1NC(=O)CSc1c(C)n[nH]c1C	none
COc1ccc(OC)c(S(=O)(=O)Nc2ccccc2C(F)(F)F)c1	none (no result: CYP2C19 inh, CYP2C9 act, CYP2C9 inh, CYP2C19 activ)
Cc1ccc(NC(=O)c2cc(NC(=O)c3ccco3)ccc2N2CCOCC2)cc1Cl	CYP2C9 inh 69.3
Cc1ccccc1CSCC(=O)c1c(N)n(C)c(=O)n(C)c1=O	CYP2C19 inh 99, CYP2C9 inh 58
O=c1oc2c(CN3CCOCC3)c(O)ccc2c2c1CCCC2	CYP2C9 act 2
CN1C(=O)CC(N2CCN(CC(=O)N3CCCC3)CC2)C1=O (centres undefined)	none
CC1(C)OC(=O)N(c2cccnc2)C1(C)O (centres undefined)	none
COC(=O)c1oc2ccc(Br)cc2c1NC(=O)c1ccccc1	none
COc1ccc(OC)c(NC(=O)c2ccc(-n3cccn3)nc2)c1	none
CC(=O)c1c(C)n(CC(=O)NCc2ccc3c(c2)OCO3)c2ccccc12	CYP2C19 inh 74.9, CYP2C9 inh 59.4
N#Cc1c(-c2ccco2)nc(SCc2ccc(F)cc2)[nH]c1=O	CYP2C9 inh 63
O=C(C1CCN(S(=O)(=O)c2cccc3nsnc23)CC1)N1CC=C(c2ccccc2)CC1	none
CCOc1ccc(-c2csc(N)c2C(=O)OC)cc1	CYP2C19 inh 66, CYP2C9 inh 71
Cc1ccc(-c2csc(NC(=O)c3ccno3)n2)cc1	CYP2C9 inh 70.1
CC(CCc1ccccc1)NC(=O)/C=C/c1ccccc1 (centres undefined)	CYP2C19 inh 52, PostGolgi ctrl 40
CCC(=NCc1ccccc1)c1c(C(F)(F)F)[nH]n(-c2nc3ccccc3s2)c1=O	CYP2C19 inh 68, CYP2C9 inh 94
COC(=O)C1C2C=CC(C3CC23)C1C(=O)OCC(=O)c1ccccc1 (centres undefined)	CYP2C19 inh 95.3, CYP2C9 inh 57.0
CCC(C)(C)NC(=O)CN(CC1CCCO1)C(=O)CCC(=O)Nc1nccs1 (centres undefined)	none
C=CCN(C(=O)CN1CCOCC1)c1nc(C)c(-c2ccccc2)s1	CYP2C19 inh 70
Cc1ccc(CCNC(=O)CCNS(=O)(=O)c2ccc3c(c2)oc(=O)n3C)cc1	CYP2C19 inh 58
COc1ccc(CN(Cc2cc3ccc(C)cc3[nH]c2=O)Cc2nnnn2C2CCCC2)cc1	CYP2C19 inh 93, CYP2C9 inh 93 (no result: PostGolgi yeast, PostGolgi ctrl)
CN(C(=O)OCc1ccccc1)C(CC(N)=O)C(=O)O (centres undefined)	none
COc1ccc(NC(=O)C2CCN(S(=O)(=O)c3ccc(OC)c(OC)c3)CC2)cc1	none
NC(=O)c1c(NC(=O)COC(=O)CSc2nnc(-c3ccc(Cl)cc3)o2)sc2c1CCC2	CYP2C9 inh 79
O=S(=O)(c1ccc(-c2cn3ccccc3n2)cc1)N1CCOCC1	CYP2C9 inh 54.9
CCc1ccc2[nH]c(=O)c(CN(Cc3ccc(F)cc3)C(c3nnnn3CCN3CCOCC3)C(C)C)cc2c1 (centres undefined)	none
Cc1cc(NC(=O)COc2ncnc3sc(C)c(C)c23)no1	none
COc1cc(C(=O)NCc2cccc3ccccc23)ccc1OCc1ccccc1	CYP2C9 inh 69.4
CCOC(=O)CSc1n[nH]c(NC(=O)c2ccccc2)n1	none
O=C(OCC(=O)c1c[nH]c2ccccc12)c1ccc(Br)o1	CYP2C19 inh 66
CC(C)CC(=O)NCc1ccc(F)cc1	none
COC(=O)c1cccc(NC(=S)NCCC2=CCCCC2)c1	none
Cc1ccccc1S(=O)(=O)NNC(=O)C(=O)NNc1ccccn1	none
CC(=O)c1ccc(NC(=O)C2(c3ccccc3)CCOCC2)cc1	CYP2C9 inh 50
Cc1nc2ccccc2n1CCC(=O)Nc1cccc(F)c1	none
C/C(=N\NC(=O)C1CCCN(S(=O)(=O)c2ccccc2)C1)c1ccncc1 (centres undefined)	CYP2C9 inh 69
O=C(COC(=O)C1CCN(C(=O)c2ccc(Cl)cc2)CC1)c1ccco1	none
CCCn1c(CN2CCN(C)CC2)nc2ccccc21	none
C(=C\c1ccccc1)/CN1CCN(Cc2ccc3c(c2)OCCO3)CC1	none
CC(=O)N(Cc1ccc(F)cc1)C1=C(NCCc2ccccc2)C(=O)c2ccccc2C1=O	CYP2C19 inh 99, CYP2C9 inh 95, PostGolgi ctrl 31
O=C(CSc1ccc2nnc(-c3cccc(F)c3)n2n1)NCc1ccco1	none
CN(C)c1nc(SCc2ccc(Cl)cc2)nc2c1CCCC2	CYP2C19 inh 69, CYP2C9 inh 86, PostGolgi ctrl 37
COc1cc(NC(=O)c2ccc(COCC(F)(F)F)cc2)cc(OC)c1OC	none
CCCCOCCCNC(=O)CN1C(=O)c2ccccc2C1=O	none
CCCc1[nH]nc2c1C1(C(=O)N(CC)c3ccccc31)C(C#N)=C(N)O2 (centres undefined)	none
CCOC(=O)C1CCCN(Cc2c(F)cccc2Cl)C1 (centres undefined)	CYP2C19 inh 61.8
COC(=O)c1ccccc1NC(=O)C12CCC(C)(C(=O)O1)C2(C)C (centres undefined)	CYP2C19 inh 57
COc1ccccc1C(=O)Nc1cccc(-c2cn3ccsc3n2)c1	PostGolgi ctrl 38.2
O=C(Nc1ccccc1)N1CCN(c2nc3ccccc3s2)CC1	CYP2C19 inh 62.7, CYP2C9 inh 59.0
COC(=O)C(CC(=O)c1ccc(Br)cc1)n1ccnc1 (centres undefined)	CYP2C19 inh 95.5, CYP2C9 inh 80.8
CN(C)c1ncc(S(=O)(=O)c2ccccc2)c(-c2ccccc2Cl)n1	CYP2C19 inh 76
CCCCNC(=O)C1CCN(S(=O)(=O)c2cnc[nH]2)CC1	none
CCOC(=O)c1ccc(NC(=O)CSc2nc3c(c(=O)n2C)SC(C)C3)cc1 (centres undefined)	CYP2C9 inh 51
O=C(OCC(=O)c1c[nH]c2ccccc12)c1ccco1	none
CCOC(=O)C1CCN(C(=O)c2ccc(SC)cc2OC)CC1	CYP2C19 inh 99
CCCCn1c(SCC(=O)N2CCN(c3ccccc3)CC2)nc2ccsc2c1=O	CYP2C19 inh 51, CYP2C9 inh 88, PostGolgi ctrl 43
